# Shown are actives, neighbours in structure and some others; about 3.6% of the full set was active somewhere.
# BoNT F protease – blocks Botulinum neurotoxin F light chain protease; Multiplex microsphere protease cleavage assay, flow cytometry; inhibition, % at 10 µM; 360,000 tested, 0.22% active; AID 588497; in the data active = inhibition above about 35%, passing the limit was not always enough; inconclusive = no clear call, values can overlap the other calls; note: plate controls were buffer without enzyme for full effect and enzyme alone for no effect
# Anthrax LF prot – blocks Bacillus anthracis lethal factor protease | AID 588501 | 360,000 tested, 0.12% active | P15917 | multiplex microsphere protease cleavage assay, LF | inhibition, % at 10 µM; note: plate controls were buffer without enzyme for full effect and enzyme alone for no effect
# Target sequence (P15917 whole entry, looked up): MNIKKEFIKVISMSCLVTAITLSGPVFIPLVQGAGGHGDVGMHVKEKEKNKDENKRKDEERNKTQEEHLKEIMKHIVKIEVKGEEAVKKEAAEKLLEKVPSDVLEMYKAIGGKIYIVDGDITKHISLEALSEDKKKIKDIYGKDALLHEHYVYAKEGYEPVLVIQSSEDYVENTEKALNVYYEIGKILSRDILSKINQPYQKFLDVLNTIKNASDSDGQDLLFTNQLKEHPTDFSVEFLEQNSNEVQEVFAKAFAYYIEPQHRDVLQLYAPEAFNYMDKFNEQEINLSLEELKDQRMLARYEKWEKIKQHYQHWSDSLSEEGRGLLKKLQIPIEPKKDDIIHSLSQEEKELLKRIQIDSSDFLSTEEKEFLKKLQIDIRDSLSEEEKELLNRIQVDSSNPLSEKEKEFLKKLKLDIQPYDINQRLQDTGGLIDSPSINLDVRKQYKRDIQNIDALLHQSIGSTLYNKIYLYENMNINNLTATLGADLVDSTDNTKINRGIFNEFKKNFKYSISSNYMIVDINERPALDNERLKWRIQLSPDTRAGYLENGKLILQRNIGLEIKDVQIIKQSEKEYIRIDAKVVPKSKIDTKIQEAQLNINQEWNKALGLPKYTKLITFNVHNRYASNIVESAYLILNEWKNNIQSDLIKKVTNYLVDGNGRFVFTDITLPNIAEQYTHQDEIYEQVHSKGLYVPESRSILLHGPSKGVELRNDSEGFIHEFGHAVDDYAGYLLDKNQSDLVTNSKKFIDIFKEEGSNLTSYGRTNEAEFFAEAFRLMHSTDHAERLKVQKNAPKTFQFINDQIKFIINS
# BoNT A protease – BoNT A light chain protease inhibition. multiplex microsphere protease substrate cleavage, flow cytometry. inhibition, % at 10 µM. 360,000 tested, 0.17% active. AID 588499; note: plate controls were buffer without enzyme for full effect and enzyme alone for no effect
# Autofluor counter – flagged as autofluorescent in microsphere protease counterscreen | compound autofluorescence counterscreen, microsphere flow cytometry; hits give high values | fluorescence intensity (no concentration beside the values) | 360,000 tested, 3.1% active | AID 624483; in the data active = fluorescence intensity above about 16000; inconclusive = no clear call, values can overlap the other calls
# MazEF act – activators of E. coli MazEF toxin-antitoxin RNase; P0AE70; FAM/BHQ RNA-DNA oligo cleavage fluorescence, 5 h; activation, % at 20 µM; 350,000 tested, 0.32% active; AID 504720; in the data active = activation above about 50%
# * marks the source's active call; other numbers are inactive results; ? = inconclusive; · = no result given. Cut-off read from the data, not from the text of the source, unless noted: active = inhibition above about 30%; inconclusive = no clear call, values can overlap the other calls; inactive = below that.
SMILES,BoNT F protease,Anthrax LF prot,BoNT A protease,Autofluor counter,MazEF act
O=C(O)CCCCCNC(=O)c1ccncc1,-0.4,-5.2,?,19428*,-10.7
O=C(Nc1nccc(-c2cccs2)n1)c1ccccc1Cl,2.1,2.1,1.7,19543*,5.8
CCOC(=O)c1ccc(N)cc1,-10.2,-2.0,-0.7,5449,5.8
COc1ccccc1-c1ccc(=O)n(CC(=O)NCc2ccc3c(c2)OCO3)n1,1.1,-2.8,2.7,22769*,3.5
CCOc1ccc(-n2c(COc3ccccc3)nnc2SCC(N)=O)cc1,2.9,-2.6,0.3,4263,-1.2
CCc1cn(S(=O)(=O)c2ccccc2OC)nc1N,0.5,-2.0,0.1,7756,16.6
CCCCCCn1c(CN2CCN(Cc3ccccc3)CC2)nc2c1c(=O)n(C)c(=O)n2C,-3.2,-0.7,-0.9,20131*,-6.3
COc1ccc(CCNC(=O)C(C)SCC(=O)Nc2ccc(F)cc2)cc1 (stereo not given),8.2,11.6,-0.9,4014,0.8
O=C(c1ccc2nc3ccc(Cl)cc3c(=O)n2c1)N1CCC2(CC1)OCCO2,2.3,0.6,2.6,19917*,3.6
COc1cccc(NC(=O)c2csc3c2CCCC3)c1,-3.7,1.9,0.1,2482,3.5
CSc1ccccc1NC(=O)C1CCCO1 (stereo not given),1.5,0.8,1.9,22505*,1.0
COC(=O)CN(c1ccc2c(c1)OCO2)S(C)(=O)=O,-6.8,0.7,-3.3,24591*,4.1
CCS(=O)(=O)NC(=O)C1(C)CCN1C(=O)Cc1ccc(Cl)cc1Cl (stereo not given),0.6,-9.5,-0.5,4099,·
CSc1nsc(SC)c1-c1ccc(Cl)cc1,-1.2,-2.8,-0.4,2892,-2.0
Cc1cccc(C(=O)N2CCC(C)(C(=O)NS(=O)(=O)C3CC3)C2)c1C (stereo not given),1.1,0.6,-0.1,3984,·
COC(=O)c1ccc(CSc2nnc(N)s2)cc1,-2.1,-3.5,0.0,2891,7.7
COc1ccc(C2C=CC(=O)CC2)c(OC)c1 (stereo not given),1.7,4.7,-0.3,5857,·
c1ccc2c(c1)nc1n2C2(N3CCOCC3)CCCC2C1N1CCOCC1 (stereo not given),-4.0,-2.0,-0.9,20620*,-14.6
Cc1ccc(O)c(Nc2c3ccccc3nc3ccccc23)c1,-9.0,-6.0,-0.7,2972,21.4
Cc1ccc(SCC(=O)n2nc(C)cc2C)cc1,1.0,-2.4,-0.7,2330,-10.5
CCOc1cc(/C=C2/C(=N)N3OC(C)=CC3=NC2=O)ccc1OCCOc1ccccc1,-9.3,-6.5,-1.0,7026,148.9*
O=C(N/N=C\c1c(O)ccc2ccccc12)c1ccc(S(=O)(=O)N2CCCCC2)cc1,-1.7,4.4,31.9*,3033,-380.0
N[C@@H](Cc1c[nH]c2ccccc12)c1nnc(SCc2ccccc2)o1,-14.4,-2.6,0.1,4809,5.9
Cc1ccc(S(=O)(=O)NCCCNC(=O)c2ccccc2)cc1,-3.9,-2.2,-2.2,23361*,1.1
CC1CCCCC12NC(=O)N(CC(=O)Nc1ccc(N3CCCCC3)cc1)C2=O (stereo not given),15.6,-0.8,5.1,5505,-9.2
SMILES,BoNT F protease,Anthrax LF prot,BoNT A protease,Autofluor counter,MazEF act
O=C(c1ccco1)N1N=C(c2ccc(Br)cc2)CC1c1ccco1 (stereo not given),10.3,-3.8,1.7,?,5.2
C=CCNc1nc(-c2ccc(OC)cc2OC)cs1,1.1,-3.1,?,21095*,-5.7
Cc1ccn(CCSCC(=O)O)n1,1.6,-3.4,?,22249*,-7.3
CCN1CCN(CC(O)COCc2ccccc2)CC1 (stereo not given),3.6,0.4,0.6,2440,-5.4
O=[N+]([O-])c1ccc(NN=Cc2cccc3ccccc23)cc1,4.9,7.9,2.4,2890,8.0
Cc1cccc(C)c1N1CCN(C(=O)Cn2cncn2)CC1,1.0,-2.5,0.0,3143,4.4
Cc1ccc(NS(=O)(=O)c2ccc3c(c2)NC(=O)CCS3)c(C)c1,3.9,0.4,0.7,4855,5.4
O=C1OCc2cc(NC(=O)C3CCCO3)ccc21 (stereo not given),-14.0,?,?,?,-6.7

# Assay outcomes deposited in PubChem by several laboratories.
